Test results as given in PubChem BioAssay AID1159580 (chemical genetic matrix, 2015).
The campaign covered roughly 5,500 compounds. About 2,000 (36%) were called active. Roughly 18% stayed inconclusive and do not appear here. Rule as the data show it: active = normalized growth mostly below about 0.91 (no sharp cut-off); inconclusive = no clear call, values can overlap the other calls; inactive = mostly above about 0.92. This is one part of the list.

Experiment: chemical genetic growth profiling, strain panel (AID 1159580);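 also: tested at 20 µM; growth read once vehicle control cultures reached saturation at 30 °C; 1 = growth at the plate median or of vehicle wells; lower values mean less growth of the strain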
Conditions: growth OD

Measured: normalized growth

C/C=C(/C(=C/C)c1ccc(O)cc1)c1ccc(O)cc1
active: S. cerevisiae deletion strains, locus YKL009W, strain mrt4, hits give low values 0.81 | S. cerevisiae deletion strains, locus YKL085W, strain MDH1 (second series), hits give low values 0.764 | S. cerevisiae deletion strains, locus YKL085W, strain MDH1, hits give low values 0.764 | S. cerevisiae deletion strains, locus YKR001C, strain vps1, hits give low values 0.531 | S. cerevisiae deletion strains, locus YLR039C, strain RIC1, hits give low values 0.368 | S. cerevisiae deletion strains, locus YLR058C, strain SHM2, hits give low values 0.759 | S. cerevisiae deletion strains, locus YLR262C, strain YPT6 (second series), hits give low values 0.659 | S. cerevisiae deletion strains, locus YLR262C, strain YPT6, hits give low values 0.292 | S. cerevisiae deletion strains, locus YLR268W, strain sec22, hits give low values 0.866 | S. cerevisiae deletion strains, locus YLR330W, strain CHS5, hits give low values 0.724 | S. cerevisiae deletion strains, locus YLR342W, strain FKS1 (second series), hits give low values 0.683 | S. cerevisiae deletion strains, locus YLR371W, strain rom2, hits give low values 0.453 | S. cerevisiae deletion strains, locus YLR418C, strain cdc73, hits give low values 0.542 | S. cerevisiae deletion strains, locus YML016C, strain PPZ1, hits give low values 0.914 | S. cerevisiae deletion strains, locus YML032C, strain rad52, hits give low values 0.691 | S. cerevisiae deletion strains, locus YML120C, strain ndi1, hits give low values 0.909 | S. cerevisiae deletion strains, locus YMR223W, strain ubp8, hits give low values 0.745 | S. cerevisiae deletion strains, locus YMR263W, strain SAP30, hits give low values 0.851 | S. cerevisiae deletion strains, locus YMR307W, strain GAS1, hits give low values 0.336 | S. cerevisiae deletion strains, locus YNL067W, strain RPL9B, hits give low values 0.863 | S. cerevisiae deletion strains, locus YNL071W, strain lat1, hits give low values 0.906 | S. cerevisiae deletion strains, locus YNL233W, strain BNI4, hits give low values 0.76 | S. cerevisiae deletion strains, locus YNL250W, strain rad50, hits give low values 0.871 | S. cerevisiae deletion strains, locus YNL271C, strain bni1, hits give low values 0.899 | S. cerevisiae deletion strains, locus YNL298W, strain CLA4, hits give low values 0.629 | S. cerevisiae deletion strains, locus YNL307C, strain MCK1, hits give low values 0.707 | S. cerevisiae deletion strains, locus YNR052C, strain pop2, hits give low values 0.383 | S. cerevisiae deletion strains, locus YOL006C, strain TOP1, hits give low values 0.456 | S. cerevisiae deletion strains, locus YOL147C, strain pex11, hits give low values 0.839 | S. cerevisiae deletion strains, locus YOR061W, strain CKA2, hits give low values 0.879 | S. cerevisiae deletion strains, locus YOR069W, strain VPS5, hits give low values 0.896 | S. cerevisiae deletion strains, locus YOR144C, strain elg1, hits give low values 0.86 | S. cerevisiae deletion strains, locus YOR184W, strain ser1, hits give low values 0.609 | S. cerevisiae deletion strains, locus YPR163C, strain tif3, hits give low values 0.91 | S. cerevisiae deletion strains, locus YPR167C, strain met16, hits give low values 0.854 | S. cerevisiae deletion strains, strain wtn01, hits give low values 0.837 | S. cerevisiae strains, strain wild type, hits give low values 0.877
inactive: S. cerevisiae deletion strains, locus YKL068W, hits give low values 0.961 | S. cerevisiae deletion strains, locus YKL160W, strain elf1, hits give low values 0.947 | S. cerevisiae deletion strains, locus YKL190W, strain CNB1, hits give low values 0.976 | S. cerevisiae deletion strains, locus YKR026C, strain gcn3, hits give low values 0.986 | S. cerevisiae deletion strains, locus YKR091W, strain srl3, hits give low values 0.995 | S. cerevisiae deletion strains, locus YLL001W, strain dnm1, hits give low values 0.948 | S. cerevisiae deletion strains, locus YLL026W, hits give low values 0.969 | S. cerevisiae deletion strains, locus YLL041C, strain sdh2, hits give low values 0.965 | S. cerevisiae deletion strains, locus YLR027C, strain aat2, hits give low values 0.959 | S. cerevisiae deletion strains, locus YLR102C, strain apc9, hits give low values 0.991 | S. cerevisiae deletion strains, locus YLR113W, strain HOG1, hits give low values 0.985 | S. cerevisiae deletion strains, locus YLR221C, strain rsa3, hits give low values 0.982 | S. cerevisiae deletion strains, locus YLR258W, strain gsy2, hits give low values 0.996 | S. cerevisiae deletion strains, locus YLR320W, strain mms22, hits give low values 0.978 | S. cerevisiae deletion strains, locus YLR342W, strain FKS1, hits give low values 0.943 | S. cerevisiae deletion strains, locus YLR357W, strain rsc2, hits give low values 0.989 | S. cerevisiae deletion strains, locus YLR370C, strain arc18, hits give low values 1 | S. cerevisiae deletion strains, locus YLR384C, strain iki3, hits give low values 0.983 | S. cerevisiae deletion strains, locus YML124C, strain tub3, hits give low values 0.971 | S. cerevisiae deletion strains, locus YMR058W, strain fet3, hits give low values 0.932 | S. cerevisiae deletion strains, locus YMR078C, strain ctf18, hits give low values 0.979 | S. cerevisiae deletion strains, locus YMR125W, strain sto1, hits give low values 0.924 | S. cerevisiae deletion strains, locus YMR129W, hits give low values 0.986 | S. cerevisiae deletion strains, locus YMR205C, strain PFK2, hits give low values 0.958 | S. cerevisiae deletion strains, locus YMR231W, strain pep5, hits give low values 0.975 | S. cerevisiae deletion strains, locus YNL183C, strain NPR1, hits give low values 0.971 | S. cerevisiae deletion strains, locus YNL209W, strain ssb2, hits give low values 1 | S. cerevisiae deletion strains, locus YNL248C, strain rpa49, hits give low values 0.951 | S. cerevisiae deletion strains, locus YNL322C, strain KRE1 (second series), hits give low values 0.985 | S. cerevisiae deletion strains, locus YNR049C, strain mso1, hits give low values 0.99 | S. cerevisiae deletion strains, locus YOL012C, strain htz1 1.01 | S. cerevisiae deletion strains, locus YOR001W, strain rrp6, hits give low values 0.967 | S. cerevisiae deletion strains, locus YOR070C, strain gyp1, hits give low values 0.989 | S. cerevisiae deletion strains, locus YOR080W, strain dia2, hits give low values 0.97 | S. cerevisiae deletion strains, locus YOR083W, strain WHI5, hits give low values 0.929 | S. cerevisiae deletion strains, locus YOR106W, strain vam3, hits give low values 0.914 | S. cerevisiae deletion strains, locus YOR136W, strain idh2, hits give low values 0.938 | S. cerevisiae deletion strains, locus YOR231W, strain MKK1, hits give low values 0.964 | S. cerevisiae deletion strains, locus YOR265W, strain rbl2, hits give low values 0.976 | S. cerevisiae deletion strains, locus YOR270C, strain vph1, hits give low values 0.911 | S. cerevisiae deletion strains, locus YOR290C, strain snf2, hits give low values 0.971 | S. cerevisiae deletion strains, locus YOR316C, strain cot1, hits give low values 0.993 | S. cerevisiae deletion strains, locus YPL051W, strain arl3, hits give low values 0.956 | S. cerevisiae deletion strains, locus YPL078C, strain atp4, hits give low values 0.901 | S. cerevisiae deletion strains, locus YPL106C, strain sse1, hits give low values 0.975 | S. cerevisiae deletion strains, locus YPL240C, strain hsp82, hits give low values 0.981 | S. cerevisiae deletion strains, locus YPL241C, strain CIN2, hits give low values 0.988 | S. cerevisiae deletion strains, locus YPL256C, strain CLN2, hits give low values 0.992 | S. cerevisiae deletion strains, locus YPR119W, strain clb2, hits give low values 0.981 | S. cerevisiae deletion strains, locus YPR141C, strain kar3, hits give low values 0.978
